The target of assay [1] is Calcium/calmodulin-dependent protein kinase type 1 (Homo sapiens) (UniProt Q14012). The settings on record: at 1 µM.
The target is the same in assay [2]. The settings on record: at 10 µM.
Assay [3] addresses Calcium/calmodulin-dependent protein kinase type II subunit beta (Homo sapiens) (UniProt Q13554). Particulars: at 1 µM.
Assay [4] has the same target. Particulars: at 10 µM.
Assay [5] addresses Calcium/calmodulin-dependent protein kinase type II subunit gamma (Homo sapiens) (UniProt Q13555). Particulars: at 1 µM.
The target is the same in assay [6]. Particulars: at 10 µM.
In assay [7] the target is Calcium/calmodulin-dependent protein kinase type II subunit delta (Homo sapiens) (UniProt Q13557). Particulars: at 1 µM.
Assay [8] shares this target. Particulars: at 10 µM.
The target in assay [9] is T1, Calcium/calmodulin-dependent protein kinase type IV (Homo sapiens) (UniProt Q16566).
T1 sequence (whole entry): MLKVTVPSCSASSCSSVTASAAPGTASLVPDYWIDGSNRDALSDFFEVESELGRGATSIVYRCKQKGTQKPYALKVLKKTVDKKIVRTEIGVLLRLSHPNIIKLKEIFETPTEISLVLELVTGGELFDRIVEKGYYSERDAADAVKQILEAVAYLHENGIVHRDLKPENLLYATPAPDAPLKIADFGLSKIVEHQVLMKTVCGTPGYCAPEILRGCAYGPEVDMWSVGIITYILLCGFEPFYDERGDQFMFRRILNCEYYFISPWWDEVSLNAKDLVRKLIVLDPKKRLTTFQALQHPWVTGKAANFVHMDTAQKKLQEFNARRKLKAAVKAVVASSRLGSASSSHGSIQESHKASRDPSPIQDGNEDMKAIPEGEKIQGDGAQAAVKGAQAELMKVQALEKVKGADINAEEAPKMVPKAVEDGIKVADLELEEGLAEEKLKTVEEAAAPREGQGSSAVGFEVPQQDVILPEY
Particulars: at 1 µM.

In assay [10] the target is T1, Calcium/calmodulin-dependent protein kinase type IV (Homo sapiens). Particulars: at 10 µM.
Assay [11] addresses Death-associated protein kinase 1 (Homo sapiens) (UniProt P53355). The settings on record: at 10 µM.
For assay [12], the target named is Death-associated protein kinase 2 (Homo sapiens) (UniProt Q9UIK4). Particulars: at 1 µM.
For assay [13] the target is unchanged. Particulars: at 10 µM.
For assay [14], the target named is T2, Serine/threonine-protein kinase DCLK2 (Homo sapiens) (UniProt Q8N568).
T2 sequence (whole entry): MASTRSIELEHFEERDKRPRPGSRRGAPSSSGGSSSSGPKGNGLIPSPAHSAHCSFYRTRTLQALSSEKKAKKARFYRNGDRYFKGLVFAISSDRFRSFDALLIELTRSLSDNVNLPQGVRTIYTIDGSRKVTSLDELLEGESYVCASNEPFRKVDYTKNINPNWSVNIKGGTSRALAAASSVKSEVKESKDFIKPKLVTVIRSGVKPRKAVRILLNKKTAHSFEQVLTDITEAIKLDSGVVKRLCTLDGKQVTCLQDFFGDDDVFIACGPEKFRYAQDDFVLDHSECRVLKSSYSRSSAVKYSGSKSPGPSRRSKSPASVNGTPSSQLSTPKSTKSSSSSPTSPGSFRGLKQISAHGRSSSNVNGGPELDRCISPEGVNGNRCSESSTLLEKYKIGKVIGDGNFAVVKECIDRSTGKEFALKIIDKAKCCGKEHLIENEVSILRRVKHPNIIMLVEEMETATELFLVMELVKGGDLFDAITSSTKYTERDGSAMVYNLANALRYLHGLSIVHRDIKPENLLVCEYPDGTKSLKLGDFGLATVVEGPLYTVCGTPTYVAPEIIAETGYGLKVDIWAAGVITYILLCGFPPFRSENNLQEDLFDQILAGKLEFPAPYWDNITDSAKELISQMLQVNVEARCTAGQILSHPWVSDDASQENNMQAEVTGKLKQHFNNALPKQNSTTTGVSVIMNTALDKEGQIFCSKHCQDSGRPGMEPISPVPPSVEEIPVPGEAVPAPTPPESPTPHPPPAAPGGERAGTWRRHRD
Particulars: at 1 µM.

For assay [15], the target named is T2, Serine/threonine-protein kinase DCLK2 (Homo sapiens). The settings on record: at 10 µM.
The target of assay [16] is T3, Discoidin domain-containing receptor 2 (Homo sapiens) (UniProt Q16832).
T3 sequence (whole entry): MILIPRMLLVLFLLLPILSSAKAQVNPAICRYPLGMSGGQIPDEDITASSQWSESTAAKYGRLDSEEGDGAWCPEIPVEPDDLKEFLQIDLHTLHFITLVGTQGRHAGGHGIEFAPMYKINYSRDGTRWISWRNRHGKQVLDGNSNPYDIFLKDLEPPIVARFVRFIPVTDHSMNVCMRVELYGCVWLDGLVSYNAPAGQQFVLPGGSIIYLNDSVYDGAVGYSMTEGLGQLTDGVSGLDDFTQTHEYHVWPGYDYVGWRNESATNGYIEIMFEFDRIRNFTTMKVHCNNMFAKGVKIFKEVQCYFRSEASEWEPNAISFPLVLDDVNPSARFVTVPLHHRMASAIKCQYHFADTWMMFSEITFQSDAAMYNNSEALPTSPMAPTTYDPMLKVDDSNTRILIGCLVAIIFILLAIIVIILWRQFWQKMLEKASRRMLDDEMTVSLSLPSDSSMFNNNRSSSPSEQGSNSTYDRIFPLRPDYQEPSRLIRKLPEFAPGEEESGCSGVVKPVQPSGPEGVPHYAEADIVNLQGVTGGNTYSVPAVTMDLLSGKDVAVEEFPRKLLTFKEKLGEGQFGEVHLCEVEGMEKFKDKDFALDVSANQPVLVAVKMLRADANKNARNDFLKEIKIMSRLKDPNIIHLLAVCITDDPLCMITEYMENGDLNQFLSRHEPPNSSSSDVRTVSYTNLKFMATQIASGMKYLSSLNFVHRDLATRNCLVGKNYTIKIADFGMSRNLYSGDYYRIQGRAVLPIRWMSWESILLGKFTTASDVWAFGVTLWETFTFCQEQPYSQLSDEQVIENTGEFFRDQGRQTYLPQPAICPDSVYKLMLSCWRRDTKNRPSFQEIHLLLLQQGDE
Particulars: at 1 µM.

Assay [17] deals with T3, Discoidin domain-containing receptor 2 (Homo sapiens). Particulars: at 10 µM.
For assay [18], the target named is T4, Myotonin-protein kinase (Homo sapiens) (UniProt Q09013).
T4 sequence (whole entry): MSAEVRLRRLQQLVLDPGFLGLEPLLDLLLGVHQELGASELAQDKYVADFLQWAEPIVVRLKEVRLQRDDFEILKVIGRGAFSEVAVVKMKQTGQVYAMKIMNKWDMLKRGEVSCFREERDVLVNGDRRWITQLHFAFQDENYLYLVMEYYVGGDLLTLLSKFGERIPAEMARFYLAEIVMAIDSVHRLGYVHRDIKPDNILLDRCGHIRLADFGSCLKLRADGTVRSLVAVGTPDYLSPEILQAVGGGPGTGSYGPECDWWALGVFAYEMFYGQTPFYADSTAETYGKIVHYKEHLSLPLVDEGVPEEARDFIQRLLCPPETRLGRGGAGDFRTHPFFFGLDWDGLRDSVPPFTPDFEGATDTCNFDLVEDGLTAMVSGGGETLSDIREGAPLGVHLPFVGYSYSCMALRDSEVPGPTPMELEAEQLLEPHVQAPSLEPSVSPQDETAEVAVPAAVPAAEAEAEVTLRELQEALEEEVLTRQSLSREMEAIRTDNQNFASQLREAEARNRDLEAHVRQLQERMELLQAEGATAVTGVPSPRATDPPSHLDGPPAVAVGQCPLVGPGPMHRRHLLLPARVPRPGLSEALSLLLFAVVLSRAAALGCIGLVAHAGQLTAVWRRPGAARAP
Particulars: at 1 µM.

For assay [19], the target named is T4, Myotonin-protein kinase (Homo sapiens). The settings on record: at 10 µM.
The target of assay [20] is T5, Serine/threonine-protein kinase 17A (Homo sapiens) (UniProt Q9UEE5).
T5 sequence (whole entry): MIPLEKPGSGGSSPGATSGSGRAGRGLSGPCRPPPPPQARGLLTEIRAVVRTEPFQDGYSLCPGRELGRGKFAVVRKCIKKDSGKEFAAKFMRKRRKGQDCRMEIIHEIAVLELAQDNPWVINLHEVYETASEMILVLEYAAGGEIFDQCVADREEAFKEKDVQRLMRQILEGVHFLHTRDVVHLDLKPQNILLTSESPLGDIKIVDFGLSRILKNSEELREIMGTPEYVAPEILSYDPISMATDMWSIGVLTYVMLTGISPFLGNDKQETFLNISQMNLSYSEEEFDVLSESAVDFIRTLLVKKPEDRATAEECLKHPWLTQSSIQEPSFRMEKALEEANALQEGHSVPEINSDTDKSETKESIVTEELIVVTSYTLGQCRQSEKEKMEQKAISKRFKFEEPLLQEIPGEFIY
The settings on record: at 1 µM.

Chain of Death-associated protein kinase 2 (Homo sapiens) (Q9UIK4 whole entry, looked up): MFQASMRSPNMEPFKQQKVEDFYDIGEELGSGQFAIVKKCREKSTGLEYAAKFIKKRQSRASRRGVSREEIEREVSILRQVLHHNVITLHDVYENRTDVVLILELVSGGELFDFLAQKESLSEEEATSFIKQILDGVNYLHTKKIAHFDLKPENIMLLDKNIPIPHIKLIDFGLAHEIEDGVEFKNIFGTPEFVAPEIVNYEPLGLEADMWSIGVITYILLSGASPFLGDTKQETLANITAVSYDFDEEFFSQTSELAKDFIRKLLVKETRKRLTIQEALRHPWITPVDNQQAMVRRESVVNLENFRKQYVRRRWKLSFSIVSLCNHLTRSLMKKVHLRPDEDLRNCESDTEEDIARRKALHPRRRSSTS
Chain of Calcium/calmodulin-dependent protein kinase type II subunit gamma (Homo sapiens) (Q13555 whole entry): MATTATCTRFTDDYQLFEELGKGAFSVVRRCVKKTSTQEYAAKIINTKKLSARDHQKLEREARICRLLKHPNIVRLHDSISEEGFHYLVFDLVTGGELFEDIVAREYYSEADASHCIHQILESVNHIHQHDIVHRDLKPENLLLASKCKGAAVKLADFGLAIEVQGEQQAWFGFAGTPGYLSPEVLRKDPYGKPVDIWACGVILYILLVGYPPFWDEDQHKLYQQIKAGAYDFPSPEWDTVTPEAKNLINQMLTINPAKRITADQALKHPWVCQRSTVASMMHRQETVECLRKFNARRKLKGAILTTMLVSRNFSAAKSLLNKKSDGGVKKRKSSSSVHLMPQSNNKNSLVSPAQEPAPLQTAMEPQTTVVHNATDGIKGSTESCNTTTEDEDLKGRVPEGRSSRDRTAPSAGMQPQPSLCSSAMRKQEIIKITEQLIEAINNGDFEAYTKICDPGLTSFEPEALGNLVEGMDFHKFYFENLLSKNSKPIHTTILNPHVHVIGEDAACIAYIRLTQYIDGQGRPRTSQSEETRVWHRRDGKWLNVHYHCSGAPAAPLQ
Chain of Calcium/calmodulin-dependent protein kinase type II subunit delta (Homo sapiens) (Q13557 whole entry): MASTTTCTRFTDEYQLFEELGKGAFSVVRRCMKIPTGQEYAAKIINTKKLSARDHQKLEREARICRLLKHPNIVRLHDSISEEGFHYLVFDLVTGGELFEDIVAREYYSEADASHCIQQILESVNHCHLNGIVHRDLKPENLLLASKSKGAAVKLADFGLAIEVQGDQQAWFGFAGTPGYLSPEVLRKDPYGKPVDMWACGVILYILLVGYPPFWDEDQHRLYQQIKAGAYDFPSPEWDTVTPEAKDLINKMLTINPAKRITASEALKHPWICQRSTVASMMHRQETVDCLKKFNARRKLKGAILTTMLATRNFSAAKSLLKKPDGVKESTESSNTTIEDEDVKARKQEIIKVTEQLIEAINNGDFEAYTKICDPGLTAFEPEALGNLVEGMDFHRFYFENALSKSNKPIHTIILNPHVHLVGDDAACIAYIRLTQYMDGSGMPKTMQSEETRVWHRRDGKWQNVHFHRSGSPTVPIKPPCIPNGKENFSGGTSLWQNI
Chain of Death-associated protein kinase 1 (Homo sapiens) (P53355 whole entry, looked up): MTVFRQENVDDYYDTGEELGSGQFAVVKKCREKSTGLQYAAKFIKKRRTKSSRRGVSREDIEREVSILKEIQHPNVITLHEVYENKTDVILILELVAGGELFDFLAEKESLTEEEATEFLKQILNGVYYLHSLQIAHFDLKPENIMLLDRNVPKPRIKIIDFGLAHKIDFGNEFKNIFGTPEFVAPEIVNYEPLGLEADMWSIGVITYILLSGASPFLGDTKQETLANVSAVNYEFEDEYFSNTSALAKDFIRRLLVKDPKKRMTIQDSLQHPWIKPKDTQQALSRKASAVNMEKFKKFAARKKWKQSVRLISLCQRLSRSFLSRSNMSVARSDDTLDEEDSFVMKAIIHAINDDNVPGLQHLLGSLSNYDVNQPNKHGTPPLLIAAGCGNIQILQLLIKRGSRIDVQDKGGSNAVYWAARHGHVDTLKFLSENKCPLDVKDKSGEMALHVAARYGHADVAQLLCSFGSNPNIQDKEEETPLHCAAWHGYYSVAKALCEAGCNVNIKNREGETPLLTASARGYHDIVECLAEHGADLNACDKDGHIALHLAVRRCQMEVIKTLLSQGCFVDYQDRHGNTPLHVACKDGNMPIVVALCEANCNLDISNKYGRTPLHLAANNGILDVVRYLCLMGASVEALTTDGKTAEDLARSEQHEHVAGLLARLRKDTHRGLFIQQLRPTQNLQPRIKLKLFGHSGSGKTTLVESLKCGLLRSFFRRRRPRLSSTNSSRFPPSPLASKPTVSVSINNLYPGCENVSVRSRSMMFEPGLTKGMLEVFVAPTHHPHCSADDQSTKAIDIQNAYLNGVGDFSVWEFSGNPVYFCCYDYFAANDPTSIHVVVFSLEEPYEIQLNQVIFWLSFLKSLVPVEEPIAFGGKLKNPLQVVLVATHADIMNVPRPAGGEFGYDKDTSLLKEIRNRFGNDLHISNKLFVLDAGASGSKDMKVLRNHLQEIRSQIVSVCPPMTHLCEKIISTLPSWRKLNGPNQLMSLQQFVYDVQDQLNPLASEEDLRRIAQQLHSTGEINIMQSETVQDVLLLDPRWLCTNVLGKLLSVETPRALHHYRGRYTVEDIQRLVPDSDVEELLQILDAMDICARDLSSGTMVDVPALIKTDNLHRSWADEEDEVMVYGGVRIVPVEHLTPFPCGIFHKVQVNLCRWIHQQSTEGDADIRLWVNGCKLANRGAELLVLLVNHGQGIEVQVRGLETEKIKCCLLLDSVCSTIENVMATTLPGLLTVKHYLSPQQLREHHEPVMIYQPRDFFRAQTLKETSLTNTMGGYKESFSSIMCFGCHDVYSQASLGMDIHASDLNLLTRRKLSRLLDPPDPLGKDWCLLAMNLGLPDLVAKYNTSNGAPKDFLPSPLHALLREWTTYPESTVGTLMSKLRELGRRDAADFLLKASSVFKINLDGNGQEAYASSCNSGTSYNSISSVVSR
Chain of Calcium/calmodulin-dependent protein kinase type II subunit beta (Homo sapiens) (Q13554 whole entry): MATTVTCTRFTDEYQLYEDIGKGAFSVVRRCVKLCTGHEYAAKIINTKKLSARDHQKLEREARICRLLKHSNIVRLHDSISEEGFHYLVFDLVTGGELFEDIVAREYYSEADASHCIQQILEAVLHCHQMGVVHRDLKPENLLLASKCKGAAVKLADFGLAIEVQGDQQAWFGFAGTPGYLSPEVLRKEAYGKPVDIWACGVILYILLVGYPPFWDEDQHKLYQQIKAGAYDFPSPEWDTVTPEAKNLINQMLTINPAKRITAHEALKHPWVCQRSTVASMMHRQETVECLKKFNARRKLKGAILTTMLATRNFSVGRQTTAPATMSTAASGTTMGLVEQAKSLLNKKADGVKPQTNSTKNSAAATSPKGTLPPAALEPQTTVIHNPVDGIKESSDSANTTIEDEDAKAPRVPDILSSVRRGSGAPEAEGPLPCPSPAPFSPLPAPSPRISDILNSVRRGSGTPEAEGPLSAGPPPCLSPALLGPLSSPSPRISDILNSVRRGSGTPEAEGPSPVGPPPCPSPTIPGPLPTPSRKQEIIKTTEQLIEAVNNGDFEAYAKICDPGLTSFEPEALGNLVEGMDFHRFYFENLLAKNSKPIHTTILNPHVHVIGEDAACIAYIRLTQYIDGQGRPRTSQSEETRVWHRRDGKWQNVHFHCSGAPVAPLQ
Chain of Calcium/calmodulin-dependent protein kinase type 1 (Homo sapiens) (Q14012 whole entry, looked up): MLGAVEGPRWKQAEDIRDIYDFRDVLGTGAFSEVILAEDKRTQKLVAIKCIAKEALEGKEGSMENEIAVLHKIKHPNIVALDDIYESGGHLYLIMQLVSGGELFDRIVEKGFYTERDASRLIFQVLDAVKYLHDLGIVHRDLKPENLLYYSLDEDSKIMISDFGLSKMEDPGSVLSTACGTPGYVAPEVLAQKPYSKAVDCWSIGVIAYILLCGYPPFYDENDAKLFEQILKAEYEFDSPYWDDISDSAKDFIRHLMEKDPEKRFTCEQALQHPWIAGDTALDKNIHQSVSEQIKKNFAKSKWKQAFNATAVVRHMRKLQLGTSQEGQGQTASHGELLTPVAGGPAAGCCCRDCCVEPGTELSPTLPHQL

In the case of `COc1ccc(C(=O)Nc2sc3c(c2C(N)=O)CCCC3)cc1OC`, the residual activity in [1] was 102%; in assay [2], 75%; in [3], 83%; in assay [4], 73%; in assay [5], 86%; in [6], 66%. Besides, the residual activity was found to be 86% in assay [7]; 66% in assay [8]; 107% in [9]; 85% in assay [10]; 86% in assay [11]; 90% in [12]. For the same compound, the residual activity in assay [13] was 105%; in assay [14], 86%; in assay [15], 61%; in assay [16], 101%; in assay [17], 98%; in assay [18], 113%. For the same compound, the residual activity is 127% in [19] and 125% in assay [20].

For the compound `CC(=O)O/N=C1\C(=C2\C(=O)Nc3cc(Br)ccc32)Nc2ccccc21`, the residual activity amounted to 82% in assay [1]; 50% in assay [2]; 79% in [3]; 27% in assay [4]; 23% in assay [5]; 4% in [6]. Moreover, the residual activity in assay [7] came to 17%; in [8] it was 4%; in assay [9], 100%; in assay [10], 90%; in assay [11], 84%; in [12], 86%. Moreover, the residual activity came out at 65% in assay [13]; 107% in [14]; 94% in assay [15]; 91% in assay [16]; 71% in [17]; 106% in assay [18]. For the same compound, the residual activity in assay [19] turned out to be 89%; in assay [20], 63%.

Consider `COc1ccc(CNc2nc(N(CCO)CCO)nc3c2ncn3C(C)C)cc1`, for which the residual activity in assay [1] amounted to 85%; in assay [2], 55%; in assay [3], 89%; in [4] it was 55%; in [5], 99%; in [6] it was 63%. The residual activity worked out at 92% in [7]; 54% in assay [8]; 113% in assay [9]; 78% in assay [10]; 88% in [11]; 102% in assay [12]. The residual activity in assay [13] turned out to be 104%; in [14], 94%; in assay [15], 80%; in assay [16], 91%; in assay [17], 96%; in assay [18] it was 104%. The residual activity came to 73% in assay [19] and 106% in assay [20].

On to `CO[C@H]1C[C@@H]2CC[C@@H](C)[C@@](O)(O2)C(=O)C(=O)N2CCCC[C@H]2C(=O)O[C@H]([C@H](C)C[C@@H]2CC[C@@H](O)[C@H](OC)C2)CC(=O)[C@H](C)/C=C(\C)[C@@H](O)[C@@H](OC)C(=O)[C@H](C)C[C@H](C)/C=C/C=C/C=C/1C`, for which the residual activity turned out to be 108% in assay [1]; 84% in [2]; 92% in assay [3]; 79% in assay [4]; 103% in assay [5]; 96% in assay [6]. Moreover, the residual activity is 109% in [7]; 99% in [8]; 131% in assay [9]; 119% in assay [10]; 108% in assay [11]; 93% in [12]. In addition, the residual activity worked out at 110% in assay [13]; 137% in assay [14]; 360% in assay [15]; 115% in assay [16]; 110% in assay [17]; 145% in assay [18]. Also, the values for the residual activity in assay [19] and in assay [20] were 139% and 113%, respectively.

For `CNc1cc2c(Nc3cccc(Br)c3)ncnc2cn1`, the residual activity came to 95% in [1]; 65% in [2]; 87% in assay [3]; 51% in assay [4]; 93% in assay [5]; 32% in assay [6]. Besides, the residual activity turned out to be 85% in [7]; 42% in assay [8]; 110% in assay [9]; 56% in assay [10]; 60% in [11]; 86% in assay [12]. In addition, the residual activity is 69% in assay [13]; 121% in assay [14]; 97% in assay [15]; 84% in assay [16]; 68% in assay [17]; 107% in assay [18]. Also, the results for the residual activity in assay [19] and in [20] were 113% and 64%, respectively.

`NC(=O)c1ccc2[nH]c(-c3ccc(Oc4ccc(Cl)cc4)cc3)nc2c1`: the residual activity was determined as 94% in assay [1]; 92% in assay [2]; 87% in assay [3]; 43% in [4]; 92% in assay [5]; 58% in assay [6]. In addition, the residual activity is 91% in assay [7]; 61% in assay [8]; 108% in assay [9]; 108% in assay [10]; 98% in assay [11]; 101% in assay [12]. For the same compound, the residual activity turned out to be 102% in assay [13]; 111% in assay [14]; 182% in assay [15]; 98% in [16]; 102% in [17]; 107% in assay [18]. Besides, the values for the residual activity in [19] and in assay [20] were 83% and 58%, respectively.

As for `O=c1cc(-c2cccc3c2Sc2ccccc2S3)oc(N2CCOCC2)c1`, the residual activity in [1] was 113%; in assay [2] it was 87%; in [3], 96%; in assay [4], 82%; in [5] it was 101%; in assay [6], 85%. In addition, the residual activity turned out to be 96% in [7]; 84% in assay [8]; 114% in [9]; 98% in assay [10]; 81% in assay [11]; 106% in assay [12]. For the same compound, the residual activity in assay [13] is 89%; in [14], 118%; in assay [15] it was 85%; in assay [16] it was 93%; in [17], 100%; in assay [18] it was 120%. Also, the residual activity in assay [19] worked out at 105%; in assay [20] it was 106%.

The residual activity is the signal under treatment as a percentage of the control signal.
